# From the supplement of paper PMC8728848
# This is one part of a sample in which the strongest signals are shown more often than they occur.
# Columns and labels:
# Assay in all cases: glycan array binding signal (z-score within array); higher = stronger binding
# Details in all cases: glycan notation: IUPAC condensed, linker removed
# [1] = biological target: Gal6S(b1-4)Glc6S
# Outline: (§1)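 Columns mapping to the same glycan were averaged after glycan names were converted to IUPAC-condensed notation. The data come from 3228 arrays in the Consortium for Functional Glycomics database, limited to those with an available protein sequence. Binding is reported as a within-array Z-score averaged across arrays of one protein sequence and across linkers.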
# [2] = biological target: GalNAc(b1-4)GlcNAc(b1-2)Man
# Outline: as §1
# [3] = biological target: GalNAc(b1-4)GlcNAc6S
# Outline: as §1
# [4] = biological target: GlcA(b1-6)Gal
# Outline: as §1
# [5] = biological target: GlcNAc(b1-2)[GlcNAc(b1-4)]Man(a1-3)[GlcNAc(b1-4)][GlcNAc(b1-2)[GlcNAc(b1-6)]Man(a1-6)]Man(b1-4)GlcNAc(b1-4)[Fuc(a1-6)]GlcNAc
# Outline: as §1
# [6] = biological target: GlcNAc(b1-3)Gal(b1-4)GlcNAc(b1-2)Man(a1-3)[GlcNAc(b1-3)Gal(b1-4)GlcNAc(b1-2)Man(a1-6)]Man(b1-4)GlcNAc(b1-4)GlcNAc
# Outline: as §1
# [7] = biological target: GlcNAc(b1-3)Man
# Outline: as §1
# [8] = biological target: GlcNAc(b1-3)[GlcNAc(b1-4)][GlcNAc(b1-6)]GlcNAc
# Outline: as §1
# [9] = biological target: Man(a1-2)Man(a1-3)Man
# Outline: as §1
# [10] = biological target: Man(a1-3)[Man(a1-6)]Man(a1-6)[Man(a1-2)Man(a1-3)]Man(b1-4)GlcNAc(b1-4)GlcNAc
# Outline: as §1
# [11] = biological target: Neu5Ac(a2-3)Gal(b1-3)[Fuc(a1-4)]GlcNAc
# Outline: as §1
# [12] = biological target: Neu5Ac(a2-3)Gal(b1-4)GlcNAc(b1-2)Man(a1-3)[Neu5Ac(a2-3)Gal(b1-4)GlcNAc(b1-2)Man(a1-6)]Man(b1-4)GlcNAc(b1-4)GlcNAc
# Outline: as §1
# [13] = biological target: Neu5Ac(a2-3)Gal(b1-4)GlcNAc(b1-2)[Neu5Ac(a2-3)Gal(b1-4)GlcNAc(b1-4)]Man(a1-3)[GlcNAc(b1-4)][Neu5Ac(a2-3)Gal(b1-4)GlcNAc(b1-4)Man(a1-6)]Man(b1-4)GlcNAc(b1-4)GlcNAc
# Outline: as §1
# [14] = biological target: Neu5Ac(a2-3)Gal(b1-4)GlcNAc(b1-2)[Neu5Ac(a2-3)Gal(b1-4)GlcNAc(b1-6)]Man(a1-6)[Neu5Ac(a2-3)Gal(b1-4)GlcNAc(b1-2)Man(a1-3)]Man(b1-4)GlcNAc(b1-4)GlcNAc
# Outline: as §1
# [15] = biological target: Neu5Ac(a2-3)Gal(b1-4)GlcNAc(b1-3)Gal(b1-4)GlcNAc(b1-3)GalNAc
# Outline: as §1
# [16] = biological target: Neu5Ac(a2-3)Gal(b1-4)[Fuc(a1-3)]GlcNAc(b1-3)Gal
# Outline: as §1
# [17] = biological target: Neu5Ac(a2-3)Gal(b1-4)[Fuc(a1-3)]GlcNAc(b1-6)[Neu5Ac(a2-3)Gal(b1-3)]GalNAc
# Outline: as §1
# [18] = biological target: Neu5Ac(a2-3)GalNAc
# Outline: as §1
# [19] = biological target: Neu5Ac(a2-3)[GalNAc(b1-4)]Gal(b1-4)Glc
# Outline: as §1
# [20] = biological target: Neu5Ac(a2-6)Gal(b1-4)GlcNAc(b1-2)Man(a1-3)Man(b1-4)GlcNAc(b1-4)GlcNAc
# Outline: as §1
# [21] = biological target: Neu5Ac(a2-6)Gal(b1-4)GlcNAc(b1-2)Man(a1-3)[Neu5Ac(a2-6)Gal(b1-4)GlcNAc(b1-2)Man(a1-6)]Man(b1-4)GlcNAc(b1-4)[Fuc(a1-6)]GlcNAc
# Outline: as §1
# [22] = biological target: Neu5Ac(a2-6)Gal(b1-4)GlcNAc(b1-2)Man(a1-6)[GlcNAc(b1-2)Man(a1-3)]Man(b1-4)GlcNAc(b1-4)GlcNAc
# Outline: as §1
# [23] = biological target: Neu5Ac(a2-6)Gal(b1-4)GlcNAc(b1-2)Man(a1-6)[Man(a1-3)]Man(b1-4)GlcNAc(b1-4)GlcNAc
# Outline: as §1
# [24] = biological target: Neu5Ac(a2-6)Gal(b1-4)GlcNAc(b1-2)[Neu5Ac(a2-6)Gal(b1-4)GlcNAc(b1-4)]Man(a1-3)[GlcNAc(b1-4)][Neu5Ac(a2-6)Gal(b1-4)GlcNAc(b1-2)[Neu5Ac(a2-6)Gal(b1-4)GlcNAc(b1-6)]Man(a1-6)]Man(b1-4)GlcNAc(b1-4)GlcNAc
# Outline: as §1
# [25] = biological target: Neu5Ac(a2-6)Gal(b1-4)GlcNAc(b1-2)[Neu5Ac(a2-6)Gal(b1-4)GlcNAc(b1-6)]Man(a1-6)[Neu5Ac(a2-6)Gal(b1-4)GlcNAc(b1-2)Man(a1-3)][GlcNAc(b1-4)]Man(b1-4)GlcNAc(b1-4)GlcNAc
# Outline: as §1
# [26] = biological target: Neu5Ac(a2-6)Gal(b1-4)GlcNAc(b1-3)Gal(b1-4)GlcNAc(b1-3)Gal(b1-4)GlcNAc(b1-2)Man(a1-3)[Neu5Ac(a2-6)Gal(b1-4)GlcNAc(b1-3)Gal(b1-4)GlcNAc(b1-3)Gal(b1-4)GlcNAc(b1-2)Man(a1-6)]GalNAc
# Outline: as §1
# [27] = biological target: Neu5Gc(a2-6)GalNAc
# Outline: as §1
binder,measurement,setting,value
"Ovorubin (Pomacea canaliculata), J7I2T6 (protein) MFVATSLLLAIATLVVRASPHNYLIMDIEPPKSVSERDILNLLSPLQVKHSFRVTGSTRLLIVIRLDAQSYEKLDEITVPGKVEVIPAVNMADTMERCGVSWPRVELTDDNVTLFESESTLTDVTKEQLKAMLIGYGEHMSGLLQAHRFEYYQAAGATPHRHFVFVNSVPDEIEVFGREGVDIWGGPGEFVVKPQYVTRI",glycan array binding signal (z-score),[1],3.93
same,glycan array binding signal (z-score),[2],-0.618
same,glycan array binding signal (z-score),[3],-0.066
same,glycan array binding signal (z-score),[4],-0.181
same,glycan array binding signal (z-score),[5],-0.233
same,glycan array binding signal (z-score),[6],-0.39
same,glycan array binding signal (z-score),[7],-0.105
same,glycan array binding signal (z-score),[8],7.53
same,glycan array binding signal (z-score),[9],0.255
same,glycan array binding signal (z-score),[10],-0.9
same,glycan array binding signal (z-score),[11],-0.148
same,glycan array binding signal (z-score),[12],-0.45
same,glycan array binding signal (z-score),[13],-0.397
same,glycan array binding signal (z-score),[14],0.215
same,glycan array binding signal (z-score),[15],0.207
same,glycan array binding signal (z-score),[16],-1.06
same,glycan array binding signal (z-score),[17],-0.055
same,glycan array binding signal (z-score),[18],0.287
same,glycan array binding signal (z-score),[19],-0.336
same,glycan array binding signal (z-score),[20],0.036
same,glycan array binding signal (z-score),[21],-0.129
same,glycan array binding signal (z-score),[22],-0.738
same,glycan array binding signal (z-score),[23],-0.358
same,glycan array binding signal (z-score),[24],3.19
same,glycan array binding signal (z-score),[25],-0.646
same,glycan array binding signal (z-score),[26],3.06
same,glycan array binding signal (z-score),[27],0.691
